Reference: PubChem BioAssay AID1159580 (chemical genetic matrix, 2015)
“And” between values parts separate entries of the source, which are not always exact repeats. Equal entries are not always repeated. Screen size: about 5,500 compounds; about 2,000 (36%) were called active. Inconclusive results (about 18%) are left out. Cut-off read from the data, not from the text of the source: active = normalized growth mostly below about 0.91 (no sharp cut-off); inconclusive = no clear call, values can overlap the other calls; inactive = mostly above about 0.92. This is one part of the list.

Test: chemical genetic growth profiling, strain panel (AID 1159580);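 note: tested at 20 µM; growth read once vehicle control cultures reached saturation at 30 °C; 1 = growth at the plate median or of vehicle wells; lower values mean less growth of the strain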
Conditions: S. cerevisiae deletion strains, growth OD

Measured: normalized growth

CC1(C)C(=O)[C@@H]2O[C@@H]2[C@@]2(C)C1C[C@@H](O)[C@]1(C)C2CC[C@@]2(C)[C@H](c3ccoc3)OC(=O)C3OC321 (stereo partly specified)
inactive: locus YAL021C, strain ccr4, active compounds read low 0.981 | locus YAL026C, strain drs2, active compounds read low 0.969 | locus YAL030W, strain snc1, active compounds read low 0.982 | locus YBL061C, strain skt5, active compounds read low 0.989 | locus YBR009C, strain hhf1, active compounds read low 1 | locus YBR021W, strain FUR4, active compounds read low 0.965 | locus YBR023C, strain chs3, active compounds read low 0.998 | locus YBR171W, strain sec66, active compounds read low 0.994 | locus YBR229C, strain ROT2, active compounds read low 1 | locus YBR231C, strain swc5, active compounds read low 0.995 | locus YBR279W, strain paf1, active compounds read low 0.987 | locus YCL011C, strain gbp2, active compounds read low 0.999 | locus YCL016C, strain dcc1, active compounds read low 0.997 | locus YCL029C, strain bik1, active compounds read low 0.988 | locus YCL061C, strain MRC1, active compounds read low 1.01 | locus YCL069W, strain vba3, active compounds read low 0.999 | locus YCR088W, strain abp1, active compounds read low 1 | locus YDL005C, strain med2, active compounds read low 0.987 | locus YDL035C, strain GPR1, active compounds read low 0.998 | locus YDL040C, strain nat1, active compounds read low 0.998 | locus YDL074C, strain BRE1, active compounds read low 0.972 | locus YDL101C, strain DUN1, active compounds read low 1 | locus YDL134C, strain PPH21, active compounds read low 0.989 | locus YDL185W, strain tfp1, active compounds read low 0.997 | locus YDL192W, strain arf1, active compounds read low 0.988 | locus YDR001C, strain nth1, active compounds read low 1 | locus YDR069C, strain doa4, active compounds read low 0.999 | locus YDR101C, strain arx1, active compounds read low 0.971 | locus YDR137W, strain rgp1, active compounds read low 1 | locus YDR150W, strain NUM1, active compounds read low 1 | locus YDR159W, strain sac3, active compounds read low 0.998 | locus YDR162C, strain NBP2, active compounds read low 1 | locus YDR195W, strain ref2 0.989 | locus YDR297W, strain sur2, active compounds read low 0.99 | locus YDR318W, strain mcm21, active compounds read low 0.974 | locus YDR334W, strain swr1, active compounds read low 0.989 | locus YDR335W, strain msn5, active compounds read low 0.987 | locus YDR388W, active compounds read low 0.991 | locus YDR392W, strain spt3, active compounds read low 0.984 | locus YDR502C, strain sam2, active compounds read low 0.957 | locus YEL003W, strain gim4, active compounds read low 1.01 | locus YEL037C, strain rad23, active compounds read low 0.988 | locus YEL061C, strain CIN8 (second series), active compounds read low 1 | locus YER015W, strain faa2, active compounds read low 0.996 | locus YER016W, strain bim1, active compounds read low 0.995 | locus YER110C, active compounds read low 0.976 | locus YER111C, strain swi4, active compounds read low 0.996 | locus YER155C, strain BEM2 (second series), active compounds read low 1 | locus YER155C, strain BEM2, active compounds read low 1 | locus YER167W, strain BCK2, active compounds read low 1.01 | locus YFR010W, strain ubp6, active compounds read low 1 | locus YGL078C, strain dbp3, active compounds read low 0.985 | locus YGL086W, strain mad1, active compounds read low 0.977 | locus YGL167C, strain pmr1, active compounds read low 1.01 | locus YGL173C, strain kem1, active compounds read low 1 | locus YGL227W, strain vid30, active compounds read low 1 | locus YGL240W, strain doc1, active compounds read low 1 | locus YGL248W, strain PDE1, active compounds read low 0.998 | locus YGL253W, strain hxk2, active compounds read low 1 | locus YGR135W, strain pre9, active compounds read low 0.952 | locus YGR229C, strain SMI1, active compounds read low 0.981 | locus YGR252W, strain gcn5, active compounds read low 0.845 | locus YHR013C, strain ard1, active compounds read low 0.993 | locus YHR027C, strain rpn1, active compounds read low 0.997 | locus YHR030C, strain SLT2, active compounds read low 1.02 and 0.977 | locus YHR079C, strain IRE1 (second series), active compounds read low 0.991 | locus YHR079C, strain IRE1, active compounds read low 0.986 | locus YHR094C, strain hxt1, active compounds read low 0.989 | locus YHR129C, strain ARP1, active compounds read low 1 | locus YHR142W, strain chs7, active compounds read low 0.993 | locus YHR200W, strain rpn10, active compounds read low 0.982 | locus YIL066C, strain RNR3, active compounds read low 1.01 | locus YIL073C, strain SPO22, active compounds read low 0.992 | locus YIL125W, strain kgd1, active compounds read low 0.992 | locus YIR030C, strain dcg1, active compounds read low 0.994 | locus YJL092W, strain hpr5, active compounds read low 1 | locus YJL095W, strain BCK1 (second series), active compounds read low 0.994 | locus YJL095W, strain BCK1, active compounds read low 0.982 and 0.983 | locus YJL115W, strain asf1, active compounds read low 0.989 | locus YJL129C, strain trk1, active compounds read low 0.985 | locus YJL134W, strain LCB3, active compounds read low 0.997 | locus YJL154C, strain vps35, active compounds read low 0.999 | locus YJL164C, strain tpk1, active compounds read low 0.981 | locus YJL166W, strain qcr8, active compounds read low 0.983 | locus YJL168C, strain set2, active compounds read low 0.985 | locus YJL187C, strain SWE1 (second series), active compounds read low 0.984
